The nature of assay [1]: polyglutamine-triggered caspase-3 activation inhibitors, cell-based (AID 1583). To be noted: polyglutamine-induced caspase-3 activation, cell assay; stronger effect = higher value;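 tested at 10 µM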.
A short description of assay [2]: suppressors of polyQ aggregation in yeast, 75Q-TubU reporter (AID 1593). As to conditions: Yeast 75Q polyglutamine aggregation reporter.
The nature of assay [3]: rescue of polyQ-huntingtin neuronal dysfunction in worms, whole organism, C. elegans mechanosensory neurons, N-terminal huntingtin (AID 1599). To be noted: touch response, stronger effect = higher value.
Assay [4] is described as follows: inhibitors of mitochondrial cytochrome c release, biochemical, purified mitochondria (AID 1603).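 Also: mouse liver mitochondria challenged with calcium chloride; signal normalized to the plate average as 100%.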 As to conditions: stronger effect = lower value.
Assay [5] can be described thus: inhibitors of polyQ protein aggregation (AID 1604). As to conditions: polyglutamine-induced protein aggregation inhibition assay; stronger effect = higher value; tested at 2.5 µM.
Assay [6] is described as follows: enhancers of glutamate uptake in motor neurons, MN-1 cell line (AID 1612).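 Also: tested at 1 µM final; 0% = mean of DMSO vehicle wells on each plate; positive means more glutamate uptake than control and negative means less.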 As to conditions: MN-1 motor neuron cells, stronger effect = higher value.
A short description of assay [7]: reducers of polyQ inclusions in PC12 cells, cell-based, NGF-treated PC12, GFPQ80 (AID 1614).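 Also: lower means fewer inclusions and 0 means no inclusions at all.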 To be noted: PC12 NGF-treated GFP-polyQ80 inclusion reduction.
A short description of assay [8]: suppressors of polyglutamine aggregation in yeast, 75Q-TubH (AID 1616). To be noted: S. cerevisiae 75Q-TubH polyglutamine aggregation suppression; stronger effect = higher value.
The nature of assay [9]: hESC survival regulators, cell-based (AID 493140).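 Also: cells exposed to compounds for four days before counting.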 To be noted: human embryonic stem cell survival screen; stronger effect = higher value.

Each structure is given as a SMILES string. For some assays here: Entries with a potency or affinity are not part of this list. The source made the active and inactive calls. No rule for the calls is given here.

Take `CCCCOC(=O)c1ccc(N)cc1`: the inhibition (commonly the relative decrease from the control value, in per cent) in assay [1] stood at 10.7%. For the same molecule, the score in [2] was found to be 0.73. The molecule further displayed a rescue above control in assay [3] of 12.6. Further, the cytochrome c release ratio in assay [4] was 0.92. For the same molecule, the inhibition of aggregation in assay [5] came to 7.84%. Also, the glutamate uptake change in [6] turned out to be 19.2%. In [7], this molecule had an inclusion score of 2. Moreover, the aggregation suppression score in assay [8] was 0.439. Further, in [9], the survival was 0.75 (inactive).
As for `COc1cc(NS(=O)(=O)c2ccc(N)cc2)nc(OC)n1`, the inhibition in [1] was 1.07%. The score in assay [2] came to 1.14. Moreover, the rescue above control in assay [3] is -2.33. For the same molecule, in [4], the cytochrome c release ratio came out at 0.86. Moreover, the inhibition of aggregation in assay [5] worked out at 67.5%. The glutamate uptake change in [6] was -20.2%. Also, in [7], the inclusion score worked out at 2. Also, in assay [8], the aggregation suppression score turned out to be 1.32. In addition, the survival in [9] was 3.33 (inactive).
In the case of `Cc1cc(CC(=O)O)n(C)c1C(=O)c1ccc(Cl)cc1`, the inhibition in [1] was -20.4%. Further, in assay [2], the score stood at 0.85. The molecule also displayed a rescue above control in [3] of 20.8. Moreover, the cytochrome c release ratio in assay [4] turned out to be 0.92. Further, in assay [5], the inhibition of aggregation was determined as 83.3%. Further, the glutamate uptake change in [6] was -4.24%. In addition, the inclusion score in [7] came to 2. The molecule also had an aggregation suppression score in assay [8] of 0.565. In addition, in assay [9], the survival was 3.5 (inactive).
For the molecule `Cc1c(NC(C)C)c(=O)n(-c2ccccc2)n1C`, the inhibition in assay [1] turned out to be 6.61%. Besides, in assay [2], the score was determined as 1.54. The rescue above control in assay [3] was -6.83. The cytochrome c release ratio in [4] came out at 1.16. This molecule came in with an inhibition of aggregation in [5] of 13.7%. Further, the glutamate uptake change in assay [6] was 28.4%. In addition, the inclusion score in assay [7] was 2. Also, the aggregation suppression score in assay [8] worked out at 1.14. The survival in assay [9] was 7.42 (inactive).
As for `Cc1cc(=O)n(-c2ccccc2)n1C`, in assay [1], the inhibition is 22%. In [2], this molecule had a score of 1.07. In addition, in assay [3], the rescue above control worked out at 2.73. In addition, in assay [4], the cytochrome c release ratio amounted to 1.13. In assay [5], this molecule returned an inhibition of aggregation of 22.2%. Further, in assay [6], the glutamate uptake change was -12.9%. The molecule further showed an inclusion score in assay [7] of 2. The molecule further registered an aggregation suppression score in assay [8] of 1.35. Besides, the survival in assay [9] is 27 (inactive).
For `Cc1cc(NC(=O)C2=C(O)c3ccccc3S(=O)(=O)N2C)no1`, the inhibition in [1] was determined as 49.9%. The molecule also returned a score in assay [2] of 0.18. The rescue above control in assay [3] is -11.8. For the same molecule, in [4], the cytochrome c release ratio stood at 1.04. Moreover, the inhibition of aggregation in assay [5] was 72.2%. In [6], the glutamate uptake change worked out at 11.8%. For the same molecule, the inclusion score in assay [7] came to 2. In assay [8], this molecule showed an aggregation suppression score of -0.565. In addition, in [9], the survival is 12.4 (inactive).
For `CCn1cc(C(=O)O)c(=O)c2cnc(N3CCNCC3)nc21`, in assay [1], the inhibition was -5.14%. Also, in [2], the score turned out to be 1.35. This molecule also displayed a rescue above control in assay [3] of 5.83. The cytochrome c release ratio in assay [4] turned out to be 0.98. The molecule further gave an inhibition of aggregation in [5] of 72.4%. The glutamate uptake change in assay [6] is -1.23%. For the same molecule, in assay [7], the inclusion score was determined as 2. This molecule had an aggregation suppression score in assay [8] of 1.16. Moreover, in [9], the survival is 5.25 (inactive).
As to `Oc1ccc(Cl)c2cccnc12`, in assay [1], the inhibition was 19.1%. Besides, the score in assay [2] is -0.02. The molecule further showed a rescue above control in assay [3] of -0.67. Also, the cytochrome c release ratio in assay [4] was found to be 0.81. The molecule also returned an inhibition of aggregation in assay [5] of 63.5%. Further, in assay [6], the glutamate uptake change turned out to be 42.4%. This molecule also gave an aggregation suppression score in assay [8] of 0.0533.
Take `CCN(CC)CCNC(=O)COc1ccc(OC)cc1`: the inhibition in assay [1] worked out at 62%. Also, the score in [2] came out at 1.13. In assay [3], this molecule had a rescue above control of -1.97. Besides, the cytochrome c release ratio in assay [4] turned out to be 0.98. This molecule also showed an inhibition of aggregation in assay [5] of 72.2%. Besides, the glutamate uptake change in assay [6] stood at 0.53%. The inclusion score in [7] is 2. Also, the aggregation suppression score in assay [8] worked out at 1.23. In addition, the survival in assay [9] was 49.8 (inactive).
Turning to `Nc1nc2c(c(=O)[nH]1)N(C=O)C(CNc1ccc(C(=O)N[C@@H](CCC(=O)O)C(=O)O)cc1)CN2` (stereo partly drawn), the inhibition in [1] was 16.8%. The same molecule showed a score in assay [2] of 2.89. In addition, in [3], the rescue above control is -4.97. Further, in [4], the cytochrome c release ratio was determined as 1.12. The molecule also gave an inhibition of aggregation in assay [5] of 35%. The glutamate uptake change in assay [6] is -0.12%. Further, the inclusion score in [7] worked out at 1.5. In assay [8], the aggregation suppression score was determined as 2.31. Also, the survival in [9] was 8.17 (inactive).
For the molecule `Oc1c(I)cc(I)c2cccnc12`, the inhibition in assay [1] was 17.6%. In [2], this molecule showed a score of -0.2. Also, in [3], the rescue above control was -12.4. Moreover, the cytochrome c release ratio in [4] was 1.04. Also, in [5], the inhibition of aggregation came out at 24.2%. Besides, in assay [6], the glutamate uptake change was 78.2%. The aggregation suppression score in assay [8] stood at 0.108.
`CC(N)CCCC(C)(C)O` (stereo not drawn): the inhibition in assay [1] came out at 23.3%. In assay [2], this molecule registered a score of 1.12. Further, in assay [3], the rescue above control is -5.82. For the same molecule, the cytochrome c release ratio in assay [4] is 0.68. In assay [5], this molecule returned an inhibition of aggregation of 19.1%. Moreover, the glutamate uptake change in assay [6] is -4.36%. The inclusion score in [7] is 2. Besides, the aggregation suppression score in assay [8] is 1.46. The survival in assay [9] was 21.5 (inactive).
As to `CC(=O)NS(=O)(=O)c1ccc(N)cc1`, in [1], the inhibition stood at 11.3%. This molecule registered a score in assay [2] of 1.36. Also, in [3], the rescue above control is -14.1. In addition, the cytochrome c release ratio in [4] amounted to 1.02. For the same molecule, the inhibition of aggregation in [5] came to 48.5%. Further, the glutamate uptake change in assay [6] stood at 16.9%. For the same molecule, in assay [7], the inclusion score is 2. Besides, the aggregation suppression score in assay [8] was 1.16. In assay [9], the survival is 17.3 (inactive).
